Measured values taken from PubChem BioAssay AID1159580 (chemical genetic matrix, 2015).
About 2,000 (36%) of roughly 5,500 compounds were called active. Not shown: some 18% with an inconclusive outcome. Rule as the data show it: active = normalized growth mostly below about 0.91 (no sharp cut-off); inconclusive = no clear call, values can overlap the other calls; inactive = mostly above about 0.92. The list shows a part of the results.

Assay: chemical genetic growth profiling, strain panel (AID 1159580);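 also: tested at 20 µM; growth read once vehicle control cultures reached saturation at 30 °C; 1 = growth at the plate median or of vehicle wells; lower values mean less growth of the strain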
Settings: S. cerevisiae deletion strains, growth OD
[1] = locus YHR030C, strain SLT2, active compounds read low
[2] = locus YHR079C, strain IRE1, active compounds read low
[3] = locus YJL095W, strain BCK1, active compounds read low
[4] = locus YJR066W, strain TOR1, active compounds read low
[5] = locus YLR113W, strain HOG1, active compounds read low
[6] = locus YNL183C, strain NPR1, active compounds read low
[7] = locus YOR231W, strain MKK1, active compounds read low
[8] = locus YPL256C, strain CLN2, active compounds read low
[9] = locus YAL040C, strain CLN3, active compounds read low
[10] = locus YER002W, strain NOP16, active compounds read low
[11] = locus YGR229C, strain SMI1, active compounds read low
[12] = locus YMR263W, strain SAP30, active compounds read low
[13] = locus YNL128W, strain TEP1, active compounds read low
[14] = locus YNL153C, strain GIM3, active compounds read low
[15] = locus YNL175C, strain NOP13, active compounds read low
[16] = locus YNL197C, strain WHI3, active compounds read low
[17] = locus YNL224C, strain SQS1, active compounds read low
[18] = locus YOR083W, strain WHI5 (second series), active compounds read low
[19] = locus YCL061C, strain MRC1 (second series), active compounds read low
[20] = locus YDR363W, strain ESC2, active compounds read low
[21] = locus YMR307W, strain GAS1, active compounds read low
[22] = locus YPL055C, strain LGE1, active compounds read low
[23] = locus YPL241C, strain CIN2, active compounds read low

Measured: normalized growth

O=C1OC2(c3ccc(O)cc3Oc3cc(O)ccc32)c2ccccc21
inactive: locus YAL021C, strain ccr4, active compounds read low 1.02 | locus YAL026C, strain drs2, active compounds read low 0.997 | locus YAL030W, strain snc1, active compounds read low 1.01 | locus YBL061C, strain skt5, active compounds read low 1.01 | locus YBR009C, strain hhf1, active compounds read low 0.995 | locus YBR023C, strain chs3, active compounds read low 1.02 | locus YBR171W, strain sec66, active compounds read low 1.04 | locus YBR231C, strain swc5, active compounds read low 1 | locus YBR279W, strain paf1, active compounds read low 1.01 | locus YCL011C, strain gbp2, active compounds read low 1.02 | locus YCL016C, strain dcc1, active compounds read low 1 | locus YCL069W, strain vba3, active compounds read low 1.02 | locus YCR088W, strain abp1, active compounds read low 1.03 | locus YDL005C, strain med2, active compounds read low 1.02 | locus YDL040C, strain nat1, active compounds read low 1.01 | locus YDR001C, strain nth1, active compounds read low 1.03 | locus YDR069C, strain doa4, active compounds read low 1.01 | locus YDR137W, strain rgp1, active compounds read low 0.994 | locus YDR159W, strain sac3, active compounds read low 0.986 | locus YDR195W, strain ref2 1.03 | locus YDR297W, strain sur2, active compounds read low 1.02 | locus YDR334W, strain swr1, active compounds read low 0.989 | locus YDR335W, strain msn5, active compounds read low 1.01 | locus YDR392W, strain spt3, active compounds read low 0.976 | locus YEL003W, strain gim4, active compounds read low 1.01 | locus YEL037C, strain rad23, active compounds read low 1.01 | locus YEL061C, strain CIN8 (second series), active compounds read low 1.01 | locus YER015W, strain faa2, active compounds read low 1.01 | locus YER016W, strain bim1, active compounds read low 0.994 | locus YER111C, strain swi4, active compounds read low 1.01 | locus YER155C, strain BEM2 (second series), active compounds read low 1.02 | locus YFR010W, strain ubp6, active compounds read low 1.02 | locus YGL167C, strain pmr1, active compounds read low 1.02 | locus YGL173C, strain kem1, active compounds read low 1.01 | locus YGL227W, strain vid30, active compounds read low 1.02 | locus YGL240W, strain doc1, active compounds read low 0.973 | locus YGL253W, strain hxk2, active compounds read low 1.02 | locus YHR013C, strain ard1, active compounds read low 1.04 | locus YHR027C, strain rpn1, active compounds read low 1.01 | [1] 0.978 | [2] 0.974 | locus YHR142W, strain chs7, active compounds read low 1.04 | locus YJL092W, strain hpr5, active compounds read low 1.02 | locus YJL095W, strain BCK1 (second series), active compounds read low 1.01 | [3] 1.02 | locus YJL115W, strain asf1, active compounds read low 1.01 | locus YJL129C, strain trk1, active compounds read low 1.04 | locus YJL154C, strain vps35, active compounds read low 1.02 | locus YJL164C, strain tpk1, active compounds read low 1 | locus YJL166W, strain qcr8, active compounds read low 1 | [4] 0.938 | locus YKL160W, strain elf1, active compounds read low 1.02 | locus YKR026C, strain gcn3, active compounds read low 1.02 | locus YKR091W, strain srl3, active compounds read low 1.02 | locus YLL001W, strain dnm1, active compounds read low 0.997 | locus YLL026W, active compounds read low 0.999 | locus YLL041C, strain sdh2, active compounds read low 1.01 | locus YLR027C, strain aat2, active compounds read low 1.01 | [5] 0.98 | locus YLR221C, strain rsa3, active compounds read low 0.999 | locus YLR258W, strain gsy2, active compounds read low 1.01 | locus YLR262C, strain YPT6 (second series), active compounds read low 1 | locus YLR320W, strain mms22, active compounds read low 1 | locus YLR342W, strain FKS1, active compounds read low 0.992 | locus YLR357W, strain rsc2, active compounds read low 1.01 | locus YLR370C, strain arc18, active compounds read low 1.01 | locus YLR384C, strain iki3, active compounds read low 1.02 | locus YML120C, strain ndi1, active compounds read low 1.04 | locus YMR058W, strain fet3, active compounds read low 1.01 | locus YMR125W, strain sto1, active compounds read low 1.02 | locus YMR129W, active compounds read low 1.02 | locus YMR205C, strain PFK2, active compounds read low 1.02 | locus YMR231W, strain pep5, active compounds read low 1.02 | locus YNL071W, strain lat1, active compounds read low 1.01 | [6] 0.951 | locus YNL209W, strain ssb2, active compounds read low 1.02 | locus YNL248C, strain rpa49, active compounds read low 1 | locus YNL322C, strain KRE1 (second series), active compounds read low 0.99 | locus YNR049C, strain mso1, active compounds read low 1.02 | locus YOR001W, strain rrp6, active compounds read low 1.01 | locus YOR070C, strain gyp1, active compounds read low 1.01 | locus YOR080W, strain dia2, active compounds read low 1.02 | locus YOR083W, strain WHI5, active compounds read low 0.98 | locus YOR106W, strain vam3, active compounds read low 1.02 | [7] 0.971 | locus YOR265W, strain rbl2, active compounds read low 1.01 | locus YOR270C, strain vph1, active compounds read low 0.991 | locus YOR290C, strain snf2, active compounds read low 1 | locus YPL051W, strain arl3, active compounds read low 0.997 | locus YPL078C, strain atp4, active compounds read low 0.992 | locus YPL106C, strain sse1, active compounds read low 0.987 | locus YPL240C, strain hsp82, active compounds read low 1.01 | [8] 0.99

NC(N)=NCCC[C@H](N)C(=O)O
inactive: [9] 1.09 | [10] 1.01 | locus YGR078C, strain PAC10, active compounds read low 0.987 | [11] 0.98 | [12] 1.01 | [13] 0.986 | [14] 1.01 | [15] 0.981 | [16] 0.989 | [17] 0.999 | locus YNL322C, strain KRE1, active compounds read low 0.984 | [18] 0.975

CCCCC#Cc1nc(N)c2ncn([C@@H]3O[C@H](C(=O)NCC)[C@@H](O)[C@H]3O)c2n1
inactive: [9] 0.949 | [19] 0.996 | [20] 1 | [10] 1 | [12] 0.996 | [21] 1.01 | [14] 1.19 | [15] 0.98 | [16] 0.982 | [17] 1.01 | [18] 0.982 | [22] 0.991 | [23] 0.994

COc1nc(C)nc(Cl)c1NC1=NCCN1
inactive: locus YAL013W, strain DEP1, active compounds read low 1.01 | [9] 0.999 | [19] 0.999 | locus YDR150W, strain NUM1, active compounds read low 0.996 | [20] 1.01 | [10] 0.987 | [11] 1.01 | locus YJR075W, strain HOC1, active compounds read low 0.99 | [12] 0.998 | [21] 1.01 | [13] 1.01 | [15] 1 | [16] 1 | [17] 1.01 | [18] 1.01 | [22] 0.998 | [23] 0.997

Cc1c(C(=S)Nc2ccccc2)sc2ccccc12
inactive: locus YAR019C, strain CDC15, active compounds read low 0.943 | locus YBL105C, strain PKC1, active compounds read low 0.958 | locus YBR135W, strain CKS1, active compounds read low 0.935 | locus YBR136W, strain MEC1, active compounds read low 0.947 | locus YBR160W, strain CDC28, active compounds read low 0.948 | locus YDL017W, strain CDC7, active compounds read low 0.964 | locus YDL028C, strain MPS1, active compounds read low 0.953 | locus YDL101C, strain DUN1, active compounds read low 0.961 | locus YDL108W, strain KIN28, active compounds read low 0.946 | locus YDL132W, strain cdc53, active compounds read low 0.967 | locus YDL214C, strain PRR2, active compounds read low 0.881 | locus YDR052C, strain DBF4, active compounds read low 0.959 | locus YDR054C, strain cdc34, active compounds read low 0.938 | locus YDR226W, strain ADK1, active compounds read low 0.941 | locus YDR477W, strain SNF1, active compounds read low 0.887 | locus YER123W, strain YCK3, active compounds read low 0.882 | locus YER133W, strain GLC7, active compounds read low 0.865 | locus YFL009W, strain cdc4, active compounds read low 0.943 | locus YFL029C, strain CAK1, active compounds read low 0.941 | locus YFR003C, strain YPI1, active compounds read low 0.949 | locus YFR019W, strain FAB1, active compounds read low 0.948 | locus YFR028C, strain CDC14, active compounds read low 0.969 | locus YGR040W, strain KSS1, active compounds read low 0.867 | locus YGR052W, strain FMP48, active compounds read low 0.968 | locus YGR092W, strain DBF2, active compounds read low 0.728 | [2] 0.816 | locus YHR082C, strain KSP1, active compounds read low 0.863 | locus YHR205W, strain SCH9, active compounds read low 0.861 | locus YIL147C, strain SLN1, active compounds read low 0.951 | [3] 0.886 | locus YJL128C, strain PBS2, active compounds read low 0.95 | locus YJL157C, strain FAR1, active compounds read low 0.863 | locus YJR016C, strain ILV3, active compounds read low 0.946 | locus YJR066W, strain TOR1 (second series), active compounds read low 0.818 | [4] 0.899 | locus YKL048C, strain ELM1, active compounds read low 0.933 | locus YKL067W, strain YNK1, active compounds read low 0.884 | locus YKL101W, strain HSL1, active compounds read low 0.917 | locus YKL193C, strain SDS22, active compounds read low 0.94 | locus YKL203C, strain TOR2, active compounds read low 0.925 | [5] 0.915 | locus YLR133W, strain CKI1, active compounds read low 0.888 | locus YLR403W, strain SFP1, active compounds read low 0.81 | locus YML070W, strain DAK1, active compounds read low 0.865 | locus YMR001C, strain CDC5, active compounds read low 0.938 | locus YMR205C, strain PFK2 (second series), active compounds read low 0.879 | locus YMR277W, strain FCP1, active compounds read low 0.939 | locus YNL006W, strain LST8, active compounds read low 0.951 | locus YNL020C, strain ARK1, active compounds read low 0.875 | locus YNL161W, strain CBK1, active compounds read low 0.954 | [6] 0.863 | locus YNL207W, strain RIO2, active compounds read low 0.946 | locus YNL222W, strain SSU72, active compounds read low 0.941 | locus YNL307C, strain MCK1 (second series), active compounds read low 0.842 | locus YOL078W, strain AVO1, active compounds read low 0.934 | locus YOL136C, strain PFK27, active compounds read low 0.859 | locus YOR061W, strain CKA2, active compounds read low 0.854 | locus YOR119C, strain RIO1, active compounds read low 0.965 | [7] 0.879 | locus YOR329C, strain SCD5, active compounds read low 0.958 | locus YPL031C, strain PHO85, active compounds read low 0.862 | locus YPL153C, strain RAD53, active compounds read low 0.847 | locus YPL204W, strain HRR25, active compounds read low 0.828 | locus YPL209C, strain IPL1, active compounds read low 0.95 | [8] 0.899 | locus YPR025C, strain CCL1, active compounds read low 0.945 | locus YPR106W, strain ISR1, active compounds read low 0.951 | locus YPR111W, strain DBF20, active compounds read low 0.99 | strain NNK1, active compounds read low 0.949 | strain TSCII, active compounds read low 0.941
active: [1] 0.809
